{
  "source": "the supplement of paper PMC7184167",
  "note": "Counter-ions that a name gives are not always drawn.",
  "data": [
    {"test_system": "replication-induced senescent mouse newborn dermal fibroblasts (NBF)", "assay": "relative cell viability of senescent cells (fraction); higher = less killing of senescent cells", "conditions": "1 µM; 3 days", "description": "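Replication-induced senescent newborn mouse skin fibroblasts (NBFs) in 24-well plates were treated with a Selleck FDA-approved drug library at 1 µM for 3 days.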", "values": [
      {"smiles": "NC(=O)N1c2ccccc2CC(=O)c2ccccc21", "note": "[Oxcarbazepine]", "relative cell viability": 0.905},
      {"smiles": "CC(C)c1nc(CN(C)C(=O)N[C@H](C(=O)N[C@@H](Cc2ccccc2)C[C@H](O)[C@H](Cc2ccccc2)NC(=O)OCc2cncs2)C(C)C)cs1", "note": "[Ritonavir]", "relative cell viability": 1.15},
      {"smiles": "CN(C)CCc1c[nH]c2ccc(Cn3cncn3)cc12", "note": "[Rizatriptan Benzoate]", "relative cell viability": 1.09},
      {"smiles": "c1ccc2[nH]c(-c3cscn3)nc2c1", "note": "[Thiabendazole]", "relative cell viability": 1.03},
      {"smiles": "C#C[C@]1(O)CC[C@H]2[C@@H]3CCC4=CC(=O)CC[C@@H]4[C@H]3CC[C@@]21CC", "note": "[Levonorgestrel]", "relative cell viability": 0.996},
      {"smiles": "C[C@]12C=CC(=O)C=C1CC[C@@H]1[C@@H]2[C@@H](O)C[C@@]2(C)[C@H]1CC[C@]2(O)C(=O)CO", "note": "[Prednisolone]", "relative cell viability": 1.01},
      {"smiles": "CC(=O)O[C@H]1C[C@@H]2CC[C@@H]3[C@H](CC[C@@]4(C)[C@H]3C[C@H]([N+]3(C)CCCCC3)[C@@H]4OC(C)=O)[C@@]2(C)C[C@@H]1N1CCCCC1", "note": "[Vecuronium Bromide]", "relative cell viability": 1.08},
      {"smiles": "O=C1CCC(N2C(=O)c3ccccc3C2=O)C(=O)N1", "note": "(stereo not given) [Thalidomide]", "relative cell viability": 0.296},
      {"smiles": "COc1ccccc1OCC(O)COC(N)=O", "note": "(stereo not given) [Methocarbamol]", "relative cell viability": 1.03},
      {"smiles": "CC(C)(C)C(=O)OCOP(=O)(COCCn1cnc2c(N)ncnc21)OCOC(=O)C(C)(C)C", "note": "[Adefovir Dipivoxil]", "relative cell viability": 0.924},
      {"smiles": "Cc1cn(-c2cc(NC(=O)c3ccc(C)c(Nc4nccc(-c5cccnc5)n4)c3)cc(C(F)(F)F)c2)cn1", "note": "[Nilotinib (AMN-107)]", "relative cell viability": 0.044},
      {"smiles": "COC(=O)Nc1nc2cc([S+]([O-])c3ccccc3)ccc2[nH]1", "note": "(stereo not given) [Oxfendazole]", "relative cell viability": 1.04},
      {"smiles": "COc1cc2c(Oc3ccc(NC(=O)C4(C(=O)Nc5ccc(F)cc5)CC4)cc3F)ccnc2cc1OCCCN1CCOCC1", "relative cell viability": 0.757},
      {"smiles": "Cc1ccc(Nc2nccc(N(C)c3ccc4c(C)n(C)nc4c3)n2)cc1S(N)(=O)=O", "relative cell viability": 1.05},
      {"smiles": "CN(C)CC/C=C1/c2ccccc2Sc2ccc(Cl)cc21", "note": "[Chlorprothixene]", "relative cell viability": 1.1},
      {"smiles": "CCOc1ccc(Cc2cc([C@@H]3O[C@H](CO)[C@@H](O)[C@H](O)[C@H]3O)ccc2Cl)cc1", "note": "[Dapagliflozin]", "relative cell viability": 1.2},
      {"smiles": "C[C@]12CC[C@@H]3c4ccc(O)cc4CC[C@H]3[C@@H]1CCC2=O", "note": "[Estrone]", "relative cell viability": 1},
      {"smiles": "COc1cc(Nc2nc3ccccc3nc2NS(=O)(=O)c2ccc(NC(=O)c3ccc(C)c(OC)c3)cc2)cc(OC)c1", "relative cell viability": 0.969},
      {"smiles": "CC(C)(C#N)c1cc(Cn2cncn2)cc(C(C)(C)C#N)c1", "note": "[Anastrozole]", "relative cell viability": 0.993},
      {"smiles": "C[C@@](Cc1ccc(O)c(O)c1)(NN)C(=O)O", "note": "[Carbidopa]", "relative cell viability": 1.05},
      {"smiles": "CC1(C)O[C@@H]2C[C@H]3[C@@H]4CCC5=CC(=O)C=C[C@]5(C)[C@H]4[C@@H](O)C[C@]3(C)[C@]2(C(=O)CO)O1", "note": "[Desonide]", "relative cell viability": 1.14},
      {"smiles": "Cc1ccc(F)c(NC(=O)Nc2ccc(-c3cccc4[nH]nc(N)c34)cc2)c1", "note": "[Linifanib (ABT-869)]", "relative cell viability": 0.927},
      {"smiles": "CC(C)CN(C[C@@H](O)[C@H](Cc1ccccc1)NC(=O)O[C@H]1CCOC1)S(=O)(=O)c1ccc(N)cc1", "note": "[Amprenavir]", "relative cell viability": 1.06},
      {"smiles": "CN(C)[C@@H](CCOc1cccc2ccccc12)c1ccccc1", "note": "[Dapoxetine HCl]", "relative cell viability": 1.08},
      {"smiles": "O=C(O)CSCC(=O)NC1CCSC1=O", "note": "(stereo not given) [Erdosteine]", "relative cell viability": 0.979},
      {"smiles": "Cc1ccc(C)c(OCCCC(C)(C)C(=O)O)c1", "note": "[Gemfibrozil]", "relative cell viability": 1.02},
      {"smiles": "COc1cc2nccc(Oc3ccc(NC(=O)Nc4cc(C)on4)c(Cl)c3)c2cc1OC", "note": "[Tivozanib (AV-951)]", "relative cell viability": 1.04},
      {"smiles": "O=C(N[C@H](CO)[C@H](O)c1ccc([N+](=O)[O-])cc1)C(Cl)Cl", "note": "[Chloramphenicol]", "relative cell viability": 0.706},
      {"smiles": "C=C1/C(=C\\C=C2/CCC[C@]3(C)[C@@H]([C@H](C)/C=C/[C@H](C)C(C)C)CC[C@@H]23)C[C@@H](O)C[C@@H]1O", "note": "[Doxercalciferol]", "relative cell viability": 1.22},
      {"smiles": "Nc1nc2ccc(OC(F)(F)F)cc2s1", "note": "[Riluzole]", "relative cell viability": 0.836},
      {"smiles": "Cc1ccc(NC(=O)C2(c3ccc4c(c3)OC(F)(F)O4)CC2)nc1-c1cccc(C(=O)O)c1", "note": "[VX-809 (Lumacaftor)]", "relative cell viability": 0.838},
      {"smiles": "Nc1nc(=O)n([C@@H]2CS[C@H](CO)O2)cc1F", "note": "[Emtricitabine]", "relative cell viability": 1.04},
      {"smiles": "C[C@H](CCC(=O)O)[C@H]1CC[C@H]2[C@@H]3[C@H](O)C[C@@H]4C[C@H](O)CC[C@]4(C)[C@H]3CC[C@]12C", "note": "[Chenodeoxycholic Acid]", "relative cell viability": 1.06},
      {"smiles": "CC(=O)N[C@@H](CS)C(=O)O", "note": "[Acetylcysteine]", "relative cell viability": 0.834},
      {"smiles": "O=C(CCCCCCC(=O)Nc1ccccc1)NO", "note": "[Vorinostat (SAHA, MK0683)]", "relative cell viability": 0.75},
      {"smiles": "Nc1ccc(S(N)(=O)=O)cc1", "note": "[Sulfanilamide]", "relative cell viability": 0.91},
      {"smiles": "COC(=O)Nc1nc2cc(C(=O)c3ccc(F)cc3)ccc2[nH]1", "note": "[Flubendazole]", "relative cell viability": 0.886},
      {"smiles": "C=CC[N+]1([C@H]2C[C@H]3[C@@H]4CC[C@H]5C[C@H](O)[C@@H](N6CCOCC6)C[C@]5(C)[C@H]4CC[C@]3(C)[C@H]2OC(C)=O)CCCC1", "note": "[Rocuronium Bromide]", "relative cell viability": 0.939},
      {"smiles": "CN(CCOc1ccc(NS(C)(=O)=O)cc1)CCc1ccc(NS(C)(=O)=O)cc1", "note": "[Dofetilide]", "relative cell viability": 1.02},
      {"smiles": "Cc1cccc(Nc2ccncc2S(=O)(=O)NC(=O)NC(C)C)c1", "note": "[Torsemide]", "relative cell viability": 0.965}
    ]}
  ]
}
